In the library only some 3.9% were active in any assay of this set; here they are far more common.
Peg3 promoter – Peg3 promoter activity inhibition; HeLa PEG-Prom luciferase reporter, luminescence, overnight; inhibition, % at 20 µM; hit rate 1.7% among 360,000;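 active means inhibition of at least 50% at 20 µM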
TROY NFkB inh – blocks TROY-dependent signaling in reporter cells; Q293 LMP1-TROYcd NF-kB luciferase reporter, 4 h; inhibition, % at 10 µM; hit rate 0.98% among 360,000;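 active means compounds whose plate-normalised and pattern-corrected inhibition of the luciferase reporter signal at the single screening dose is 50% or more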
TWEAK Fn14 block – inhibitors of TWEAK-Fn14 interaction signaling | inhibition, % at 10 µM | TWEAK-stimulated Fn14 reporter cells, luciferase luminescence, 8 h | hit rate 2% among 360,000 | AID 1159606; in the data active means inhibition above about 50%
HIF-2a block – inhibitors of HIF-2a. 786-0 RCC cells HIF-2a reporter, luciferase luminescence, overnight. inhibition, % at 18.8 µM. hit rate 0.72% among 360,000. AID 624352;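 active means inhibition of the luminescence signal of 40% or more relative to plate controls, in a single-dose primary screen at 18.75 µM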
CF NFkB inh – blocks PAF-induced NF-kB reporter in cystic fibrosis cells; inhibition, % at 5 µM; KKLEB NF-kB-GFP reporter, GFP fluorescence overnight; hit rate 0.86% among 360,000; AID 588850;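 active means at least 50% inhibition at 5 µM, scaled per plate between neutral and stimulator controls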;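 further: PAF is a Pseudomonas aeruginosa culture filtrate used as stimulus; plate controls were PAF-stimulated DMSO wells for no effect and unstimulated DMSO wells for full effect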
KKLEB tox – reduces viability of KKLEB cystic fibrosis airway cells. KKLEB CF airway cells viability, ATPlite luminescence, overnight; stronger effect = lower value; cells stimulated with P. aeruginosa culture filtrate. activity change (cytotoxicity), % at 5 µM. hit rate 0.36% among 360,000;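 active means corrected activity change at or below -50% at 5 µM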
Active calls of the source: *; . = no result given.

SMILES | Peg3 promoter | TROY NFkB inh | TWEAK Fn14 block | HIF-2a block | CF NFkB inh | KKLEB tox
O=C(C1CCCCC1)N1CCN=C1SCc1cccc([N+](=O)[O-])c1 | 13 | 26 | 54* | 24 | 26 | -7
O=C(Cc1ccccc1)NNc1ccc2ccccc2c1 | 0 | 51* | 32 | -12 | 4 | -25
Cc1ccc2[nH]c3c(NCc4ccco4)ncnc3c2c1 | -229 | -21 | 44 | -286 | -7 | -8
CCC(C)c1ccc(NC(=S)NC2CCN(Cc3ccccc3)CC2)cc1 (centres undefined) | 77* | 26 | -1 | 12 | 2 | -1
Cc1cc(-c2ccc(C)c(S(=O)(=O)N3CC(=O)Nc4ccccc43)c2)on1 | -16 | -14 | 92* | 5 | -27 | 2
COc1cccc(C(=O)NCCCNc2nc3cc(C)cc(C)c3cc2C#N)c1 | 66* | -5 | 16 | 8 | 10 | -23
CCc1nc2c(cnn2-c2ccc(F)cc2)c(=O)n1-c1ccc(N2CCC(C)CC2)cc1 | 24 | -1 | 65* | 10 | 14 | -11
Cc1ccc(S(=O)(=O)N(C)C)cc1NC(=O)CSc1ncn[nH]1 | 3 | -17 | 15 | 11 | 7 | 7
Nc1ccc(C(=O)NN2C(=O)[C@H](Cl)C2c2ccc(Cl)cc2)cc1 (some centres undefined) | 102* | -23 | 65* | 11 | 91* | -79*
Cc1ncc([N+](=O)[O-])n1CC(=O)Nc1ccccc1F | 9 | 8 | 7 | 22 | -4 | 10
CC(C)N1CCC2(CC1)N=C(c1ccc3c(c1)OCO3)CC(c1cc(Cl)ccc1O)N2 (centres undefined) | 101* | 4 | 51* | -128 | 27 | -31
COc1cccc(CNCc2ccccn2)c1OC | -4 | 10 | 9 | 8 | 8 | -5
Cc1cc(C)n(-c2nc(SCCN(C)C)c3c4c(sc3n2)COC(C)(C)C4)n1 | 54* | 10 | -39 | -29 | 6 | -34
Cc1cccc(OCC(=O)NCCNC(=O)c2ccco2)c1 | 18 | -14 | 25 | 1 | -15 | 5
COc1ccccc1-c1csc(C(C)(NC(C)=O)c2ccccc2)n1 (centres undefined) | -2 | -18 | -15 | -20 | 11 | -1
CCCOc1ccc(F)cc1-c1cc(C(=O)NCc2cc(C(F)(F)F)cc(C(F)(F)F)c2)[nH]n1 | -9 | 23 | 53* | 6 | 10 | -7
CC(C)(C)OC(=O)NCc1ccc(NC(=O)c2nc[nH]c2C(=O)NCCCCCCNC(=O)c2[nH]cnc2C(=O)Nc2ccc(CNC(=O)OC(C)(C)C)cc2)cc1 | 101* | 12 | -19 | 13 | 88* | -83*
COC(=O)c1sccc1NC(=O)c1cccc(F)c1 | 19 | 13 | 1 | 6 | -12 | -3
Cc1nc(C)c(-c2csc(Nc3cccc(O)c3)n2)s1 | -245 | -26 | -4 | -276 | -25 | 9
O=C1NC[C@@H](CCCCN2C[C@H](Cc3ccccc3)N(CC3CCCCC3)C(=O)C2=O)N(CCc2ccc(O)cc2)C1=O | . | -22 | 9 | 1 | . | .
CCN(CC)c1ccc2cc(-c3nnc(-c4ccccc4)o3)c(=O)oc2c1 | -195 | 44 | 67* | -204 | -109 | 13
COC(=O)c1sc(NC(=O)c2ccco2)nc1C | -111 | -23 | 12 | -121 | 7 | 1
CCCCCCCCSC1=CC(=O)C(OC)=C(OC)C1=O | 93* | -3 | 29 | 9 | 63* | -36
O=C(ONC1=NCCCCC1)c1ccc(Cl)cc1 | 101* | -12 | -94 | 30 | 9 | -15
COc1ccc2c(c1)C(CC(C)=O)N(c1ccc(-c3cnc(OC)nc3)cc1)C(c1ccsc1)=C2 (centres undefined) | . | 46 | 9 | 8 | . | .
Cc1cn(S(=O)(=O)c2ccc(Br)cc2)cn1 | 2 | 0 | -2 | 17 | -5 | -2
COc1ccc(C(=O)NCCC2=CCCCC2)cc1 | -6 | 36 | 75* | -23 | -5 | 7
COc1ccc(-c2cnc3c(NC=O)cc(-c4ccc(F)cc4)cn23)cc1OC | 7 | 23 | 15 | 22 | 66* | -52*

High-throughput results from PubChem BioAssay.
